# An excerpt weighted towards active compounds, which were near 2.8% of everything screened.
# EP2 mod – EP2 receptor modulators, cAMP readout, primary screen, cell-based, HTRF cAMP, PGE2 stimulation; Prostaglandin E2 receptor EP2 subtype (Homo sapiens), P43116; EP2-expressing cells, cAMP HTRF FRET, PGE2 co-stimulation; induction, % at 25 µM; 0.83% of 260,000 active;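 active = compounds whose cAMP rise, as percent of the full-agonist control response, exceeds 60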;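 also: rat C6 glioma line stably carrying human EP2 under a CMV promoter; the protocol text gives 20 µM as final concentration; 100% = response of wells given 1 µM PGE2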
# PGE2 EP2 inh – human EP2 receptor antagonists, primary screen, TR-FRET cAMP, C6 glioma cells | AID 1422, 2008 | inhibition, % at 25 µM | C6 glioma cells expressing human EP2; cells stimulated with saturating PGE2 | Prostaglandin E2 receptor EP2 subtype (Homo sapiens), P43116 | 0.52% of 260,000 active;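 active = percent inhibition above 40 after rounding to a whole number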;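 also: rat C6 glioma host cells with rolipram phosphodiesterase inhibitor present; the protocol text gives 20 µM as final concentration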
# p47phox inh – p47phox/p22phox peptide binding inhibitors, primary screen, biochemical, uHTS, NADPH oxidase regulatory subunit; inhibition, % at 24.7 µM; 0.53% of 220,000 active; fluorescence polarization, 2 h; Neutrophil cytosol factor 1 (Homo sapiens), P14598; AID 1274, 2008;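 active = inhibition above about 30%, limit read from the data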;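 also: 0% = p47phox with labelled peptide and 100% = labelled peptide alone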
# Wee1 stabilizer – Wee1 degradation inhibitors, primary screen, cell-based, HeLa, Wee1K328M-luciferase, luminescence | reporter increase, % at 5 µM | AID 1321, 2008 | HeLa Luc-Wee1K328M stability; 100% = proteasome inhibitor MG132 effect | Wee1-like protein kinase (Homo sapiens), P30291 | 1.2% of 220,000 active;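 active = activation above the mean of all tested compounds plus 3 SD, set per screening run, cut at about 8.8% in these data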;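 also: cells exposed to compound for 20 h before luminescence read; 0% = DMSO alone and 100% = MG132 at 30 µM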
# Target sequence (P30291 whole entry K328M): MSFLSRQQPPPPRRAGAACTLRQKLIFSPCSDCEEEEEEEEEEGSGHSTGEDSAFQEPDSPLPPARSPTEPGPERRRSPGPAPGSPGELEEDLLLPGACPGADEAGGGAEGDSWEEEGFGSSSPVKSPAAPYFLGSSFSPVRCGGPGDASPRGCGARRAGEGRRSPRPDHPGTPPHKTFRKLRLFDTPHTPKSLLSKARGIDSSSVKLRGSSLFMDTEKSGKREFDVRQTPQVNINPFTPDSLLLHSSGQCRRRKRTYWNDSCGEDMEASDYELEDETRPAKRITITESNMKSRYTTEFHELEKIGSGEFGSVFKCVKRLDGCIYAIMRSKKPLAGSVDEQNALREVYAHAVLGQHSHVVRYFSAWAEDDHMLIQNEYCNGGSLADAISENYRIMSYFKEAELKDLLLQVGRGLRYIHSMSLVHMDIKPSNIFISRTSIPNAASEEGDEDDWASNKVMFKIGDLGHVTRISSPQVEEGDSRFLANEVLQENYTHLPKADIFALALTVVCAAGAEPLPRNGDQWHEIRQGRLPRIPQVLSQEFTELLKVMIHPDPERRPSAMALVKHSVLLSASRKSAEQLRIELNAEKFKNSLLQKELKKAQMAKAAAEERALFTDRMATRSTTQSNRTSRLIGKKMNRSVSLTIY
# Furin inhibitor – human furin inhibitors, primary screen, biochemical, fluorescence intensity; 0.061% of 220,000 active; P09958; purified furin, fluorogenic substrate cleavage; inhibition, % at 20 µM or 30 µM; AID 463115, 2010; in the data active = inhibition above about 25%
# HSV augment – enhancers of HSV replication in host cells, fold increase, host cell viability | maximum fold increase | 0.005% of 220,000 active | HSV replication augmentation in cells; in the data active = maximum fold increase above about 1.5; tested in PC3 cells
# Active calls of the source: *; i = inactive; . = not tested or not shown.
SMILES,EP2 mod,PGE2 EP2 inh,p47phox inh,Wee1 stabilizer,Furin inhibitor,HSV augment
CC(C)[C@@H]1OC(=O)C=CC=CC=CC=CC=CC[C@@H](O)[C@H](C)[C@@H](O)C[C@H](O)C[C@H](O)C[C@H](O)C[C@H](O)C[C@H](O)C[C@H](O)C=C[C@@H]1C,-6,49*,.,.,.,.
CC(=O)N1C(=O)C(=C2C=C(C)OC(C)=C2)c2ccccc21,1,6,-58,-1,-1,i
COc1cccc(CN(CCCn2ccnc2)Cc2ccc(C)s2)c1,31,9,.,.,.,.
Nc1ccn([C@H]2O[C@H](COC(=O)C34CC5CC(CC(C5)C3)C4)[C@@H](O)[C@@H]2O)c(=O)n1,2,51*,.,.,.,.
CC(=O)N1CCN(c2ccc(NC(=O)COc3cc(C)c(Cl)c(C)c3)cc2)CC1,1,7,.,.,.,.
Cc1cc(NC(=O)CSc2ccc(-c3ccc(Cl)cc3)nn2)no1,20,4,.,.,.,.
Cc1ccc(NC(=O)Cn2nc(-c3cccs3)cc(N)c2=O)cc1,-15,3,.,.,.,.
COCc1cc(=O)[nH]c(Nc2nc3ccccc3o2)n1,22,13,-9,1,-14,i
CCCOc1ccc(/C=N\NC(=O)CCc2n[nH]c(=O)[nH]c2=O)cc1OC,-14,7,5,9.6*,-10,i
CC(=O)C1=C(O)C(=O)N(c2ccc(C(=O)O)cc2)C1c1ccccc1 (centres undefined),23,16,-4,9.2*,-1,i
O=C(Nc1nc2ccc(S(=O)(=O)N3CCOCC3)cc2s1)c1cccs1,-9,8,-11,10*,-22,i
Cc1ccsc1C(=O)NNC(=O)C1C2C=CC(C2)C1C(=O)O (centres undefined),9,4,-11,10*,-36,i
N#CCSc1nnc(CNc2ccc(F)cc2)o1,8,9,1,1,-24,i
FC(F)Sc1ccc(NC(=S)NCc2ccccc2)cc1,-43,6,0,3,-17,i
COc1cc(Cn2c(-c3ccc(O)c(OC)c3)nc3ccccc32)ccc1O,55,5,-4,1,-18,i
O=C(Cn1cc(SCc2cccc(Cl)c2)c2ccccc21)N1CCOCC1,-24,5,-20,11*,-10,i
CCOC(=O)N1CCC(NC(=O)c2cccn3c(=O)c4cc(Br)ccc4nc23)CC1,-10,12,19,-2,-24,i
O=C(O)c1cccc(CSc2nc(-c3ccc(Cl)cc3)cc(C(F)(F)F)n2)c1,64*,12,-32,0,-20,i
COc1cc2nc(C3CCC3)n(NC(=O)c3c(F)cccc3F)c(=O)c2cc1OC,19,7,.,.,.,.
COc1cc(C2C(C#N)=C(N)N(c3ccc(F)cc3)C3=C2S(=O)(=O)CC3)ccc1O (centres undefined),8,1,-15,9.6*,-13,i
O=C(NCCc1nc(-c2cccnc2)n[nH]1)C1(c2ccccc2)CC1,-40,1,.,.,.,.
N#Cc1c(-c2ccc3c(c2)OCO3)cc(-c2ccccc2)nc1N,66*,15,.,.,.,.
CN(C)c1ccc(C(=C2C=CC(=[N+](C)C)C=C2)c2ccc(N(C)C)cc2)cc1,-73,29,.,.,.,.
Cc1cnc(NC(=O)c2nn(C)cc2[N+](=O)[O-])s1,-37,46*,4,4,-26,i
COC(=O)c1ccc(S(=O)(=O)N2CCCCCC2)cc1,14,9,-22,-3,-13,i
SMILES,EP2 mod,PGE2 EP2 inh,p47phox inh,Wee1 stabilizer,Furin inhibitor,HSV augment
CCOC(=O)c1c(C)c(C(=O)Nc2ccc3c(c2)OCCO3)c(C)n1C,8,4,-21,9.2*,-6,i
O=C(COc1ccc(CO)cc1)Nc1ccc(F)cc1,-2,10,-13,3,-23,i
C[C@H]1CCCC2(CC[N+](C)(CCC[N+](C)(C)C)CC2)C1 (some centres undefined),8,48*,.,.,.,.
CCCCNc1nc(NC)nc(Cl)c1SC,63*,5,0,-4,-24,i
Nc1c(C(=O)c2ccc(Cl)cc2)oc2ccccc12,21,9,-12,0,-5,i
COc1cc(NC(=O)C2CCCCC2)c(OC)cc1NC(=O)CN1CCCCC1,-5,17,-17,1,-24,i
Cc1ccc(NC(=O)c2ccccc2NC(=O)Cc2ccccc2)cc1,-34,15,5,0,-25,i
N#Cc1nc(-c2ccc(OCc3ccccc3)cc2)oc1NCCCn1ccnc1,-57,40*,-2,0,-36,i
Cc1nc2ccc(S(=O)(=O)NC(C(=O)NCc3ccco3)C(C)C)cc2s1 (centres undefined),6,26,121*,-1,-28,i
O=C(Cc1n[nH]c(=O)c2ccccc12)OCC(=O)N(Cc1ccccc1)Cc1ccccc1,63*,8,-10,-3,-5,i
O=C(OCC(=O)N1CCN(C(=O)c2ccco2)CC1)c1cc(-c2ccco2)nc2ccccc12,0,8,0,-3,-16,i
COc1cc(CN(CCCn2ccnc2)Cc2ccccc2F)cc2c1OCO2,23,6,.,.,.,.
COc1ccc(-n2nnnc2SCC(=O)N(C2CCCCC2)C2CCCCC2)cc1OC,69*,16,.,.,.,.
Cc1ccc2nc(C3CCCN(C(=S)Nc4ccccc4Cl)C3)[nH]c2c1 (centres undefined),-29,3,.,.,.,.
CS(=O)(=O)c1cnc2ncnn2c1C1CCN(C(=O)c2ccco2)CC1,-35,.,.,.,.,.
Cc1ccc(CSc2nnc(CNc3ccc(F)cc3)o2)cc1,-44,17,2,9.6*,-28,i
CCOc1ccc2[nH]c(=O)c(CN(Cc3cccnc3)C(=O)Nc3ccccc3OC)cc2c1,-7,12,-14,-2,-24,i
CC1CCN(CCNC(=O)c2ccc(NC(=O)C3CCCO3)cc2)CC1 (centres undefined),0,7,-5,9.3*,-21,i
COCCCNC(=S)N(Cc1ccccc1)Cc1cc2cc(C)c(Cl)cc2[nH]c1=O,-2,19,.,.,.,.
CCOC(=O)CSc1nc2ccccc2c(=O)n1-c1ccc(OC)cc1,30,13,.,.,.,.
O=C(NNC(=S)Nc1ccc(Br)cc1)c1cccnc1,-6,11,.,.,.,.
O=C(CSc1nc2ccccc2c(=O)n1-c1ccccc1)N1CCc2ccccc21,9,5,50*,0,3,i
O=C(C[N+]1(c2ccccc2)CCOCC1)c1ccccc1,15,53*,.,.,.,.
CC(C)Cn1cnc2c(SCc3ccc(Cl)cc3Cl)nc(N)nc21,-3,52*,.,.,.,.
Cn1cc([N+](=O)[O-])c(C(=O)Nc2nc(-c3ccc(Cl)cc3)cs2)n1,-42,75*,-26,0,-15,i

# From PubChem BioAssay
